Here are results for 68 compounds from PubChem BioAssay AID1529 (NMMLSC, 2009).

Among all 290,000 compounds or so, about 4,200 (1.4%) were called active. The sample as a whole holds a higher share of actives than the screen did. Unmarked numbers belong to inactive results.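 How the source made its calls: active means binding response more than 3 SD above or below the average of its plate-row segment, actives on both sides; inconclusive means wells at one plate position flagged as instrument error; inactive means the rest.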

Mitogen-activated protein kinase kinase kinase 3 (Homo sapiens), sequence (Q99759 whole entry, looked up): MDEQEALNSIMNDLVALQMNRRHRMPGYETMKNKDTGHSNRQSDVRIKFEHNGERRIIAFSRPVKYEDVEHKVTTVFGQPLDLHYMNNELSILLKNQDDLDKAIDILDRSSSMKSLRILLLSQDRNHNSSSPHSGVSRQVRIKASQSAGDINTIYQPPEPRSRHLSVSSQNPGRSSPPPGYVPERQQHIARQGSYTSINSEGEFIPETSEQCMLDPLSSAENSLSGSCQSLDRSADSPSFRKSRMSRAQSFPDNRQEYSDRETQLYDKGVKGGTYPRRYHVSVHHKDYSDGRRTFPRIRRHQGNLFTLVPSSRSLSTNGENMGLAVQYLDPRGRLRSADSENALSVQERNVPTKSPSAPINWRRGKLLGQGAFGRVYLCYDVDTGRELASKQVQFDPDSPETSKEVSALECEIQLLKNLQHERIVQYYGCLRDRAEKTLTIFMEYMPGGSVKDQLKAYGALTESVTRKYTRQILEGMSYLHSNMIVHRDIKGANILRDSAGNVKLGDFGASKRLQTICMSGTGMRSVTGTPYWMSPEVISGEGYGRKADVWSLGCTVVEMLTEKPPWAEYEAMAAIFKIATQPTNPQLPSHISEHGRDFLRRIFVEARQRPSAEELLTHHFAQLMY

This assay has as its target Mitogen-activated protein kinase kinase kinase 3 (Homo sapiens) (UniProt Q99759). The experiment in a line: modulators of MEKK3-MEK5 PB1 binding, primary screen, biochemical, wildtype MEKK3, multiplex bead flow cytometry, Alexa488-MEK5 (AID 1529).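 Further: Alexa488 bead fluorescence after subtracting the streptavidin-only scavenger bead signal.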 As to conditions: bead-based flow cytometry, Alexa488-MEK5 binding to MEKK3; at 10 µM; actives lie on both sides; 0 = blocked by unlabeled MEK5, 100 = vehicle. Background: A flow cytometer gives signals particle by particle.
Regarding `COc1cc(/C=N/NC(=O)Cc2ccccc2)cc(OC)c1OC`, the binding response (% of control) was 98%.

On to `Cc1ccccc1Cn1c(=O)[nH]c2ccccc21`, for which the binding response (% of control) was 52%.

For the compound `CC1CCN(c2ccc([N+](=O)[O-])cc2C(N)=O)CC1`, the binding response (% of control) was 100%.

For `CCC(=O)N1c2ccccc2NC2=C(C(=O)CCC2)C1c1ccco1` (stereo not drawn), the binding response (% of control) is 94%.

As for `Cc1nc(-c2ccc(Cl)cc2)sc1C1(C)CC(c2ccc(Br)cc2)=NO1` (stereo not drawn), the binding response (% of control) was 100%.

With `Cc1cc(C)cc(NC(=O)CN2C(=O)c3ccccc3C2=O)c1`, the binding response (% of control) is 97%.

As for `COc1ccc(NC(=O)N2CCCC(C(=O)Nc3ccccc3OC)C2)cc1` (stereo not drawn), the binding response (% of control) was 100%.

Consider `Cc1ccc(CC2CC(=O)N(c3cc(C)ccc3C)C2=O)cc1` (stereo not drawn), for which the binding response (% of control) was 101%.

On to `Cc1cccc(Nc2nc(NCCO)nc(N3CCCC3)n2)c1`, for which the binding response (% of control) was 106%.

`O=C(O)c1ccc2c(=O)n3c(nc2c1)/C(=C/c1ccc(OC(F)F)cc1OC(F)F)CC3`: the binding response (% of control) was 103%.

With `OCc1ccc(OCCCOc2cccc3cccnc23)cc1`, the binding response (% of control) is 106%.

As for `CCc1cccc(CC)c1NC(=S)NCc1ccc2[nH]c(C)cc2c1`, the binding response (% of control) was 106%.

Regarding `O=C(Cc1cccc2ccccc12)Nc1ccc2oc(-c3ccccc3)nc2c1`, the binding response (% of control) is 129% (active).

Turning to `CC(=O)Nc1cccc(Oc2cc(C#N)c(C#N)cc2N2CCOCC2)c1`, the binding response (% of control) was 97%.

Regarding `CCc1ccc2nc3sc(C(=O)Nc4nnc(CC)s4)c(N)c3cc2c1`, the binding response (% of control) was 103%.

As for `CCCCc1ccc(NC(=S)NCCCN2CCOCC2)cc1`, the binding response (% of control) was 93%.

Consider `Cc1cccn2c(=O)c(/C=C3\SC(=S)N(CC(C)C)C3=O)c(NCCCOC(C)C)nc12`, for which the binding response (% of control) is 66%.

Regarding `O=C(Oc1ccc(Br)cc1)c1cccnc1`, the binding response (% of control) was 101%.

Regarding `CC/S(CC1CC1(Cl)Cl)=N\S(=O)(=O)c1ccc(C)cc1` (stereo not drawn), the binding response (% of control) was 96%.

`COc1cc2c(C(=O)N(C)c3cc(Cl)ccc3OC)cn(C)c(=O)c2cc1OC`: the binding response (% of control) is 102%.

With `CC1CCCC(C)N1C(=O)CSc1nnnn1C1CCCC1` (stereo not drawn), the binding response (% of control) is 101%.

As for `O=C(CN(C(=O)c1nsc(Cl)c1Cl)c1cccc(F)c1)NC1CCCC1`, the binding response (% of control) is 99%.

As to `CC1CCC(NC(=O)c2ccc(N3CCCC3=O)cc2)CC1` (stereo not drawn), the binding response (% of control) is 104%.

On to `COc1ccc(C(=O)NC(=S)NC2CCCCC2)cc1`, for which the binding response (% of control) was 106%.

Take `Cc1cc(=O)n2nc(N3CCCC(C(=O)NCc4ccc(Cl)cc4)C3)sc2n1` (stereo not drawn): the binding response (% of control) was 99%.

With `COc1ccc(CNC(=O)c2nnn(CC(=O)Nc3cc(C)cc(C)c3)c2N)cc1`, the binding response (% of control) is 100%.

Take `CS(=O)(=O)N(CC(=O)N1CCOCC1)c1cccc(Cl)c1Cl`: the binding response (% of control) is 102%.

For `CCN(CC)CCCNC(=O)c1cn(C)c2ccc(S(=O)(=O)N(C)C3CCCCC3)cc2c1=O`, the binding response (% of control) was 100%.

For the compound `CC(=O)N(C)c1ccc(NC(=O)Nc2cccc3ccccc23)cc1`, the binding response (% of control) is 103%.

On to `O=C(Nc1ccc(C(=O)O)cc1)/C(=C/c1ccc([N+](=O)[O-])cc1)NC(=O)c1ccccc1`, for which the binding response (% of control) was 97%.

As to `COC(=O)C1=NN(c2ccccc2)C2C(=O)N(c3ccccc3OC)C(=O)C12` (stereo not drawn), the binding response (% of control) is 139% (active).

Turning to `COC(=O)c1cc(NC(=O)c2cc(C(C)(C)C)nn2Cc2cccc(C)c2)ccc1N1CCOCC1`, the binding response (% of control) was 134% (active).

On to `COc1cc(NC(=S)NCc2ccco2)c(OC)cc1Cl`, for which the binding response (% of control) was 71% [inhibitor] (active).

In the case of `COc1nnc(-c2ccc(C)c(S(=O)(=O)N(C)C)c2)c2ccccc12`, the binding response (% of control) was 101%.

In the case of `Cc1cc(OCC(=O)Nc2c(C)n(C)n(-c3ccccc3)c2=O)ccc1[N+](=O)[O-]`, the binding response (% of control) was 96%.

Consider `COc1ccc(C(=O)C[n+]2ccc(C)cc2)cc1`, for which the binding response (% of control) is 134% (active).

In the case of `COc1ccccc1N1CCN(Cc2ccc(OC)c3ccccc23)CC1`, the binding response (% of control) was 105%.

For the compound `CCOC(=O)CSc1nnc(NC(=O)C2CC(=O)N(c3ccc(F)cc3)C2)s1` (stereo not drawn), the binding response (% of control) is 102%.

For `CC(C)(C)NC(=O)/C(=C/c1cccnc1)NC(=O)c1ccco1`, the binding response (% of control) is 101%.

`CCc1nn(CCCC(=O)Nc2ccc(C)cc2C)c(=O)c2cc3occc3n12`: the binding response (% of control) was 99%.

In the case of `Cn1c(SCc2nc3ccccc3s2)nnc1-c1ccc2c(c1)OCO2`, the binding response (% of control) was 19% [inhibitor] (active).

As to `Cc1ccccc1NC(=O)N1CCCC1C(=O)NCc1ccccc1` (stereo not drawn), the binding response (% of control) was 114%.

Consider `COC(=O)c1ccc(S(=O)(=O)NCc2ccccc2)n1C`, for which the binding response (% of control) was 78%.

Turning to `O=c1[nH]c(=S)[nH]c2[nH]c(=S)[nH]c12`, the binding response (% of control) was 48% [inhibitor] (active).

As to `Cc1[nH]c2ccc(C(=O)N3CCN(C)CC3)cc2c1C`, the binding response (% of control) was 99%.

For `Cc1ccc(Nc2nc(CSc3nnc(-c4ccncc4)n3-c3ccccc3C)cs2)cc1`, the binding response (% of control) is 138% (active).

Take `Cc1nn(-c2ccccc2)c(NC(=O)c2cccs2)c(-c2ccc(Cl)cc2)c1=O`: the binding response (% of control) is 162% (active).

Regarding `CCOC(=O)N1CCN(C(=O)c2n[nH]c(=O)c3ccccc23)CC1`, the binding response (% of control) is 100%.

Consider `Cn1cccc1/C=N/NC(=O)CNc1cccc2ccccc12`, for which the binding response (% of control) was 103%.

For the compound `CCOc1ccc(NC(=O)C2CCN(C(=O)N3CCOc4ccccc43)CC2)cc1`, the binding response (% of control) was 103%.

On to `COc1ccc(CNC(=O)C2CCN(S(=O)(=O)c3ccc(SC)cc3)CC2)cc1`, for which the binding response (% of control) was 101%.

With `COc1ccc(/C=C(\NC(=O)c2ccc(OC)c(OC)c2)C(=O)NCCc2c[nH]c3ccccc23)cc1`, the binding response (% of control) was 103%.

In the case of `Cc1cccc(CSc2nc3c(c(=O)n2C)SCC3)c1`, the binding response (% of control) was 100%.

As for `COc1ccc(S(=O)(=O)NC(C)C(=O)NCc2ccncc2)cc1Cl` (stereo not drawn), the binding response (% of control) was 99%.

`C=C1CCN([C@@H](Cc2ccccc2)C(=O)N2CCOCC2)S(=O)(=O)c2ccccc21`: the binding response (% of control) was 105%.

Regarding `CCOC(=O)c1sc2nc(C)nc(Nc3ccc(OC)c(OC)c3)c2c1C`, the binding response (% of control) is 101%.

On to `CC(NC(=O)c1cc2cc(Cl)ccc2oc1=N)c1ccccc1` (stereo not drawn), for which the binding response (% of control) was 100%.

For `COc1ccc(CNC(=O)C2CCN(S(=O)(=O)N3CCOCC3)CC2)cc1`, the binding response (% of control) was 104%.

Turning to `CCOC(=O)/C=c1\s/c(=C\c2ccc(C#N)cc2)c(=O)n1CC(=O)Nc1cccc(C)c1C`, the binding response (% of control) is 102%.

As to `COc1cccc(C(C(=O)NC2CCCC2)N(C(=O)c2ccco2)c2cccc(C(C)=O)c2)c1OC` (stereo not drawn), the binding response (% of control) was 98%.

As for `c1ccc(-c2cnc(CN3CCN(c4ccccc4)CC3)o2)cc1`, the binding response (% of control) is 101%.

As for `CCc1ccc2nc(Nc3ncc(C(C)=O)c(C)n3)nc(C)c2c1`, the binding response (% of control) is 49% [inhibitor] (active).

In the case of `COc1cccc2sc(N(CCCN(C)C)C(=O)CCS(=O)(=O)c3ccccc3)nc12`, the binding response (% of control) is 97%.

Take `O=C(O)/C(=C/c1cccnc1)NC(=O)c1ccccc1`: the binding response (% of control) is 156% (active).

Take `Cc1cccc(OCC(=O)Nc2ccc(C(=O)O)cc2NC(=O)COc2cccc(C)c2)c1`: the binding response (% of control) was 105%.

As for `CC1(c2nnc(-c3ccncc3)o2)CC(c2cccnc2)=NO1` (stereo not drawn), the binding response (% of control) was 101%.

As to `O=C(Nc1ccccc1)/C(=C/c1ccc([N+](=O)[O-])cc1)NC(=O)c1ccccc1`, the binding response (% of control) is 111%.

Take `Cc1c(S(=O)(=O)NC(C)c2ccccc2)c(=O)n(C)c(=O)n1C` (stereo not drawn): the binding response (% of control) is 101%.
